Most compounds without a hit are left out; they make up all but 1.8% or so of the library.
TNFa cytotox = cytotoxicity in TNFa-stimulated HUVEC, primary screen, cytotoxicity control for VCAM1 expression modulator project, imaging, Hoechst nuclei count; HUVEC TNFalpha-stimulated, Hoechst cell count; cell count reduction, % at 2 µM; actives 0.17% (n = 93,000);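 active = cell count reduction exceeding the screen mean by over 5 SD, scaled to untreated wells per plate, cut at about 78% in these data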;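 also: cells counted after 24 h of TNF alpha exposure following the 1 h pretreatment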
IL1B cytotox = cytotoxicity in IL-1B stimulated HUVEC, primary screen, cytotoxicity control for IL-1B NFkB translocation project, imaging, Hoechst nuclear count, IL-1B stimulus; actives 0.41% (n = 94,000); AID 845, 2007; HUVEC cell count loss; cell count reduction, % at 2 µM;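 active = cell count reduction more than 3 SD above the screen-wide mean, cut at about 70% in these data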;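 also: normalized per plate to untreated control cells as the no-loss baseline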
IL1B NFkB inh = inhibitors of IL-1B driven NFkB p65 nuclear import, primary screen, imaging, HUVEC, IL-1B stimulus, high-content imaging | HUVEC IL-1B NFkB p65 nuclear translocation imaging | inhibition, % at 2 µM | actives 0.43% (n = 94,000) | AID 796, 2007;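 active = inhibition above about 30% together with a positive call from visual inspection of the well image, limit read from the data; inconclusive = inhibition above a set limit but visual check negative; inactive = inhibition not above a set limit, visual check negative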;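 also: nuclear over cytoplasmic p65 intensity ratio measured by imaging; 0% = IL-1B stimulated DMSO wells and 100% = unstimulated DMSO wells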
VCAM1 TNFa inh = inhibitors of TNFa-induced VCAM1 expression, primary screen, imaging, HUVEC, TNFa stimulus, immunofluorescence; actives 0.48% (n = 95,000); HUVEC TNFa-induced VCAM-1 immunofluorescence, high-content imaging; AID 802, 2007; inhibition, % at 2 µM;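 active = inhibition above the batch mean plus 3 SD, with images confirmed as a hit by eye, cut at about 37% in these data; inconclusive = inhibition above that limit but hit not confirmed in images; inactive = inhibition not above that limit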;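 also: 0% = TNF-stimulated DMSO wells and 100% = unstimulated control wells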
IL1B NFkB pot = enhancers of NFkB p65 translocation in HUVEC – imaging, IL-1B stimulus, high-content imaging, primary screen; HUVEC IL-1B NFkB p65 nuclear translocation imaging; activation, % at 2 µM; actives 0.3% (n = 94,000); AID 819, 2007;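 active = activation above 40%, about the mean plus 3 SD, also judged a hit on visual image review; inconclusive = activation above 40% but not a hit on visual review; inactive = activation not above 40% and no visual hit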;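 also: percent activation is computed from the nuclear over cytoplasmic p65 intensity ratio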
E-sel TNF inh = E-selectin induction blockers in HUVEC – imaging, immunofluorescence, high content, primary screen | HUVEC TNFa-induced E-selectin immunofluorescence | inhibition, % at 2 µM | actives 0.71% (n = 120,000) | AID 1246, 2008;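 active = inhibition above the batch mean plus 3 SD, and confirmed as a hit on visual image review, cut at about 43% in these data; inconclusive = passes the inhibition cutoff but fails visual image review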;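 also: 0% = TNF-stimulated DMSO wells and 100% = unstimulated control wells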
An asterisk follows results filed as active; ? = inconclusive; / = no result shown.

SMILES | TNFa cytotox | IL1B cytotox | IL1B NFkB inh | VCAM1 TNFa inh | IL1B NFkB pot | E-sel TNF inh
COc1ccc(OC)c(C2C3=C(CCCC3=O)Nc3c2c(=O)n(C)c(=O)n3C)c1 (centres undefined) | -39 | 86* | -22 | 20 | 22 | -8
CCOC(=O)C1C(=O)NC(N2CCCCC2)=NC1c1ccco1 (centres undefined) | 12 | 2 | 2 | 97* | -2 | 1
CCn1c(SCC(=O)Nc2ccccc2)nnc1C1CCCCC1 | -22 | -8 | -3 | -6 | 3 | 60*
COc1cccc(OC)c1NC(=O)CN1CCC(NC(=O)c2cccc(F)c2)CC1 | 92* | 3 | 2 | 100* | -2 | 23
Cc1cc(=O)c2cccc(Br)c2[nH]1 | -10 | 90* | 30* | -9 | -30 | 16
Cc1cc(NC(=O)CC(C)(C)C)nc2c1c(=O)oc1ccccc12 | 11 | -11 | 24 | -9 | -24 | -8
CC1CCCN(c2nc3ccsc3c(=O)s2)C1 (centres undefined) | 91* | -7 | -8 | 92* | 8 | 4
CC(=O)Nc1cccc(C(=O)NC(C)c2ccc(S(N)(=O)=O)cc2)c1 (centres undefined) | -24 | 2 | -7 | 2 | 7 | -13
Cc1cc(C)cc(OC(=O)CS(=O)c2ccc(C(F)(F)F)cc2[N+](=O)[O-])c1 (centres undefined) | -21 | 4 | 1 | 18 | -1 | 28
O=C(Nc1ccc2c(c1)OCO2)c1cccc(F)c1 | 13 | 90* | 12 | -12 | -12 | -28
COCc1c(C(=O)N2CCN(c3ccc(C(F)(F)F)cn3)CC2)oc2ccccc12 | -18 | 2 | -12 | -6 | 12 | -26
Cc1cc(N2CCOCC2)cc(C)[n+]1[O-] | -16 | -31 | -40 | -21 | 40* | /
CCCOc1ccc(/C(O)=C2/C(=O)C(=O)N(CCCn3ccnc3)C2c2ccco2)cc1 (centres undefined) | -12 | -6 | -19 | 11 | 19 | 100*
NC(=S)N/N=C/c1ccc(-c2cc(Cl)ccc2Cl)o1 | 9 | 3 | -8 | 54* | 8 | -28
O=C(CCCOc1ccc(Cl)cc1Cl)N/N=C/c1cccc([N+](=O)[O-])c1 | / | / | / | / | / | 11
COCc1nc2ccccc2n1CCCOc1ccccc1 | -15 | -49 | -9 | -62 | 9 | -2
CC(C)C(NC(=O)COc1ccc2ccccc2c1)C(=O)N/N=C/C=C/c1ccccc1 (centres undefined) | -13 | -26 | -8 | -6 | 8 | -10
CCC1(CC)N=C(c2ccccc2)C(=S)N1 | / | / | / | / | / | -6
Clc1ccccc1OCc1nc(-c2ccccn2)no1 | -16 | 10 | 1 | -8 | -1 | -20
COC(=O)CC/C(O)=C1\C(=O)CC(C)(C)CC1=NCCc1nc2ccccc2[nH]1 | / | / | / | / | / | 17
CC1=NN(C(=O)COc2ccccc2)C(O)(c2cccnc2)C1 (centres undefined) | / | / | / | / | / | -3
Cc1ccc(NC(=O)c2cc(NC(=O)CCC(=O)O)ccc2N2CCCCC2)cc1 | -32 | 92* | 5 | 8 | -5 | 10
Cc1cc(NC(=O)c2nn3cccnc3c2Cl)no1 | -8 | -5 | -25 | 4 | 25 | /
CSc1oc(-c2ccco2)nc1S(=O)(=O)c1ccc(F)cc1 | / | / | / | / | / | -25
CC(=O)c1cccc(NS(=O)(=O)N2CCCCC2)c1 | 9 | -4 | -6 | 20 | 6 | 81*
SMILES | TNFa cytotox | IL1B cytotox | IL1B NFkB inh | VCAM1 TNFa inh | IL1B NFkB pot | E-sel TNF inh
COc1cc(C(C)=O)ccc1Oc1ncnc2c1cnn2-c1ccc(F)cc1 | / | / | / | / | / | -7
O=C(Nc1nc(-c2ccncc2)cs1)c1ccc(S(=O)(=O)N2CCOCC2)cc1 | -13 | -4 | -6 | -2 | 6 | 63*
Cn1cc(S(=O)(=O)N2CCN(c3cccc(C(F)(F)F)c3)CC2)c(=O)n(C)c1=O | -13 | -6 | 56* | 3 | -56 | /
CCOc1ccc(N2C(=O)CSC2c2ccncc2)cc1 (centres undefined) | -48 | -42 | -14 | 91* | 14 | 14
COc1ccc(CNC(=O)CSc2ccc(Br)cc2)cc1OC | / | / | / | / | / | -1
NC(=O)c1cc(N2C(=O)C=CC2=O)ccc1Cl | 0 | 0 | 5 | 1 | -5 | 51*
COCCN1C(=O)N(c2cccc(C)c2)C(=O)C1CC(=O)Nc1ccc(F)cc1 (centres undefined) | -7 | -12 | 19 | 8 | -19 | 80*
COc1cc(S(=O)(=O)N(Cc2ccccn2)Cc2ccco2)ccc1-n1cnnn1 | -3 | 28 | -7 | -1 | 7 | 55*
O=C(N/N=C/c1ccc(O)cc1)c1ccc(COc2cc(Cl)ccc2Cl)o1 | -6 | / | / | 23 | / | 96*
CCC1CCCCN1C(=O)CSc1nnc(-c2ccc(Cl)s2)o1 (centres undefined) | -2 | 87* | 5 | 1 | -5 | -3
Cc1ccsc1/C=C1\SC(N)=NC1=O | -6 | -30 | -4 | 13 | 4 | -23
O=C(Nc1cccs1)Nc1c(F)c(F)c(F)c(F)c1F | / | / | / | / | / | 69*
C=CCn1c(SCc2c(C)noc2C)nc2cc(C(=O)O)ccc2c1=O | / | 2 | 6 | / | -5 | 16
COc1cccc(N2C(=O)N(c3ccccc3)C3CS(=O)(=O)CC32)c1 (centres undefined) | -7 | 10 | 0 | -7 | 0 | 10
Cc1ccc(C(=O)Nc2ccc(O)cc2C(=O)O)cc1 | -9 | 11 | -2 | -11 | 2 | 61*
COc1ccc(N(Cc2cc3cc(OC)ccc3[nH]c2=O)C(=O)c2cccnc2)cc1 | -15 | -34 | -8 | 5 | 8 | -6
CCOC(=O)c1cc2c(=O)n3ccccc3nc2n(CCOC)c1=NC(=O)c1ccncc1 | -12 | 10 | -6 | 20 | 6 | -8
CCN(c1ccc(OC)cc1)S(=O)(=O)c1ccc2c(c1)CCN2C(=O)CCC(=O)O | -15 | -14 | -4 | -2 | 4 | -9
Cc1nc2ccccc2n1CCCOc1ccccc1 | 88* | 10 | 8 | 62* | -8 | -1
COc1ccc(NC(=O)Cn2nnc(-c3ccccc3NC(=O)c3cccs3)n2)cc1 | -12 | -3 | 0 | -3 | 0 | 7
COc1ccc(C2CC(O)(C(C)(C)O)NO2)cc1 (centres undefined) | -5 | 0 | -42 | -8 | ? | 47*
CCC(=O)Nc1cccc(NC(=O)c2cc3ccccc3o2)c1 | 87* | -15 | -27 | 86* | 27 | /
Cc1ccc(CNC(=O)C2CCN(S(=O)(=O)c3c(C)noc3/C=C/c3ccco3)CC2)cc1 | 42 | 23 | -1 | -14 | 1 | 57*
CC(=O)Nc1nc(-c2ccc(Cl)cc2)ns1 | / | / | / | / | / | 6
Cc1nc2ccccc2n1CC(O)COCC1CC=CCC1 (centres undefined) | 96* | 30 | 14 | -43 | -14 | 14
